Bioassay records deposited in PubChem by National Center for Advancing Translational Sciences (NCATS).
Sampled rows, rich in hits. Any-hit rate of the full collection: about 1.3%.
TRPV1 agonist = human TRPV1 agonism; 320,000 compounds, 0.19% hits; AID 540275; activation, % at 8.33 µM; TRPV1-expressing cells, Fluo-8 calcium influx, agonist mode; in the data active = activation above about 80%; inconclusive = between about 30% and that limit
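TRPV1-expressing cells were cultured overnight at 35.5C and loaded with Fluo-8 calcium dye for 40 to 90 min at room temperature. After a 10 s baseline, compound was added and calcium influx was read kinetically for 3 min (ex 480/em 520 nm).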
KCNH2 WT inh = inhibitors of human wildtype KCNH2 potassium channel. Q12809. activity change, % at 1.84 µM. AID 720551. 340,000 compounds, 0.37% hits. U2OS, BacMam KCNH2, thallium flux FluxOr; hits give low values;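 active = maximum activity change below -70%; inconclusive = maximum activity change between -70% and -50%; inactive = maximum activity change above -50%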
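U2OS cells were transduced with wild-type KCNH2 virus (2.03 x 10^8 / mL) for 4 h at room temperature, then cultured overnight at 37 C. Thallium flux was read with FluxOr dye. Rate constants were normalized to DMSO controls.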
KCNH2 3.1 block = KCNH2 3.1 (human) potassium channel inhibition; U2OS KCNH2 3.1, thallium flux FluxOr; hits give low values; activity change, % (tested at about 1.8 µM); 340,000 compounds, 0.95% hits;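 active = maximum activity change below -70%; inconclusive = maximum activity change from -70% to -50%; inactive = maximum activity change above -50%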;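 note: thallium influx rate constant from kinetic fluorescence after stimulation buffer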
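We transduce U2OS cells with the mutant 3.1 virus, culture them overnight, load FluxOr with Red40 quencher for 45 min, then add stimulation buffer and read kinetically for 2 min to derive a normalized rate constant.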
TRPV1 potentiator = human TRPV1 potentiation; Q8NER1; TRPV1-expressing cells, Fluo-8 calcium influx, capsaicin EC20 potentiation; potentiation, % at 8.33 µM; 320,000 compounds, 0.02% hits; AID 540277; in the data active = potentiation above about 80%; inconclusive = between about 30% and that limit
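TRPV1-expressing cells were cultured overnight at 35.5C and loaded with Fluo-8 calcium dye for 40 to 90 min at room temperature. After a 10 s baseline, compound was added and calcium influx was read kinetically for 3 min (ex 480/em 520 nm).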
TRPML1 agonist = activates the human TRPML1 channel. 410,000 compounds, 0.12% hits. activation, % (concentration not given with the values). Q9GZU1. AID 624414. TRPML1-expressing cells, Ca2+ dye fluorescence, FDSS; in the data active = activation above about 50%; inconclusive = mostly about 30% to 49%
Target sequence (Q9GZU1 whole entry, looked up): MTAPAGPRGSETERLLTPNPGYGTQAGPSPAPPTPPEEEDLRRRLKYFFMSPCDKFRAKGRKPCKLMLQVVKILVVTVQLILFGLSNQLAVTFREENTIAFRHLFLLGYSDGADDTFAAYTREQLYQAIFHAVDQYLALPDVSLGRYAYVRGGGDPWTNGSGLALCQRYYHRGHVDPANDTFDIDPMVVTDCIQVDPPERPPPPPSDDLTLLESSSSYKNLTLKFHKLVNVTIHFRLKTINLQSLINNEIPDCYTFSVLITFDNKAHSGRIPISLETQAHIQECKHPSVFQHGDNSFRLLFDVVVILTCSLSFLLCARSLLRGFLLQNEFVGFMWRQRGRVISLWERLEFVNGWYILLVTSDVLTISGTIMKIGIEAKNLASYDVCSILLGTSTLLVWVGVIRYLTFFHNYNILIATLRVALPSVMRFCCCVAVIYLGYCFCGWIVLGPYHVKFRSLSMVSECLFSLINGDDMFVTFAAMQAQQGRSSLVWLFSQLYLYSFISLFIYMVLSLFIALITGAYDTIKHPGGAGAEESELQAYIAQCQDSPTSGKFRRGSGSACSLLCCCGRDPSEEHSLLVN
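Kinetic FDSS Ca2+ read in Tet-induced TRPML1-DL cells (ABD Ca8 dye plus quencher, 45-90 min RT loading): baseline, then compound, then 110 s agonist window; EC80 agonist 54-4 at 4uM final added afterwards for a 110 s antagonist window.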
TRPML1 blocker = blocks the human TRPML1 channel. activity change, negative = inhibition, % (concentration not given with the values). Q9GZU1. 390,000 compounds, 0.02% hits. TRPML1-inducible cells, Ca2+ dye fluorescence, FDSS; hits give low values; inhibition of EC80 agonist-evoked calcium signal; in the data active = activity change below about -50%; inconclusive = between about -30% and that limit;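 note: stimulus is agonist 54-4 at its EC80 concentration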
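TRPML1-DL cells, Tet-induced overnight (~16 h, 37 °C) at 1,500 cells/well, were loaded with Ca8 no-wash dye plus quencher for 45-90 min at room temperature. Compounds were pinned during FDSS kinetic reading; agonist 54-4 at EC80 (4 uM final) then added.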
Each line names hits and unclear results; the compound was inactive in the other large screens.

O=C(c1ccccc1)N1CCc2cc(CNS(=O)(=O)c3ccccc3Cl)ccc21	none (no result: TRPV1 agonist, KCNH2 WT inh, KCNH2 3.1 block, TRPV1 potentiator)
COc1ccccc1OCCCCN1CCN(C(c2ccccc2)c2ccccc2)CC1	KCNH2 3.1 block -93
CCS(=O)(=O)N1CCCC(C(=O)NCCOC)C1 (configuration not stated)	none (no result: TRPV1 agonist, KCNH2 WT inh, KCNH2 3.1 block, TRPV1 potentiator)
COc1cc(OC)cc(-c2nnc(NC(=O)CCS(=O)(=O)c3ccc(F)cc3)o2)c1	KCNH2 3.1 block -75
O=C(NC(=S)N1CCN(c2ccc([N+](=O)[O-])cc2Cl)CC1)c1ccco1	KCNH2 3.1 block -73
Brc1cccc[n+]1CCCC[n+]1ccccc1Br	none (no result: TRPV1 agonist, KCNH2 WT inh, KCNH2 3.1 block, TRPV1 potentiator, TRPML1 blocker)
COc1cccc(NC(=O)CSc2nc3ccc(NC(=O)c4ccco4)cc3s2)c1	none (no result: TRPV1 agonist, KCNH2 WT inh, KCNH2 3.1 block, TRPV1 potentiator)
Cc1cc(C)n(Cc2ccc(Cl)cc2Cl)c(=O)c1S(=O)(=O)c1ccccc1	TRPML1 agonist 71
O/N=C(/C[n+]1csc2ccccc21)c1ccccc1	none (no result: TRPV1 agonist, KCNH2 WT inh, KCNH2 3.1 block, TRPV1 potentiator, TRPML1 blocker)
Cc1cccc(Cn2cnc3c(cnn3C(C)(C)C)c2=O)c1F	none (no result: TRPV1 agonist, KCNH2 WT inh, KCNH2 3.1 block, TRPV1 potentiator)
O=C(CSCc1ccc(Br)cc1)NCCc1ccccc1	TRPV1 agonist inconclusive
COc1ccc(CNC(=O)Cc2c(C)c3c(cc(C)c4c(C)coc43)oc2=O)cc1	none (no result: TRPV1 agonist, KCNH2 WT inh, KCNH2 3.1 block, TRPV1 potentiator)
CCN(CC)c1ccc(-c2nc(-c3ccccc3C)no2)cc1[N+](=O)[O-]	none (no result: TRPV1 agonist, KCNH2 WT inh, KCNH2 3.1 block, TRPV1 potentiator)
COCCNC(=O)CCc1c(C)nc2c(c(C)nn2-c2ccc(C)cc2)c1C	TRPV1 agonist 85
CCOc1cccc(C2C=C(c3ccc4c(c3)OCO4)NC(c3ccccc3Cl)N2)c1O (configuration not stated)	none (no result: TRPV1 agonist, KCNH2 WT inh, KCNH2 3.1 block, TRPV1 potentiator, TRPML1 blocker)
Cc1noc(NS(=O)(=O)c2ccc(NC(=O)c3ccc(Br)cc3)cc2)c1C	none (no result: TRPV1 agonist, KCNH2 WT inh, KCNH2 3.1 block, TRPV1 potentiator)
COc1ccc(CNC(=O)CCCc2ccccc2)cc1	none (no result: TRPV1 agonist, TRPV1 potentiator)
CCNC(=S)Nc1cccc(S(=O)(=O)Nc2ccccc2OC)c1	KCNH2 3.1 block -85
Nc1cc(N)nc(SCC(=O)N2CCN(S(=O)(=O)c3ccccc3)CC2)n1	KCNH2 WT inh -90 (no result: TRPML1 agonist, TRPML1 blocker)
Cc1ccc(CNC(=O)CSCc2ccc(F)cc2)cc1	TRPV1 agonist 81
O=C(Nc1ccccc1N1CCN(C(=O)c2ccccc2)CC1)c1ccc(Cl)cc1	TRPV1 agonist inconclusive
Cc1ccc(NCCC(=O)c2cccs2)cc1	TRPV1 agonist inconclusive
OC(COc1ccccc1)CN1CCN(C(c2ccccc2)c2ccccc2)CC1 (configuration not stated)	KCNH2 WT inh -120, KCNH2 3.1 block -109
CC1CC(C)CN(C(=O)COC(=O)/C=C/c2cccc([N+](=O)[O-])c2)C1 (configuration not stated)	KCNH2 3.1 block -109
COc1ccc(NC(=O)/C(C#N)=C\c2ccc(N3CCOCC3)o2)cc1	TRPV1 agonist inconclusive, TRPML1 agonist 65
CCOC(=O)C1(CCCc2ccccc2)CCN(Cc2cnc(C)s2)CC1	TRPV1 agonist inconclusive, KCNH2 WT inh -91
O=C1CC(=C(c2ccccc2)c2ccccc2)C(=O)N1CCCCN1CCN(c2cccc(Cl)c2)CC1	KCNH2 WT inh -75, KCNH2 3.1 block -74
O=c1c2oc3ccccc3c2n(Cc2ccc(Cl)cc2)c(=O)n1Cc1ccco1	none (no result: TRPV1 agonist, KCNH2 WT inh, KCNH2 3.1 block, TRPV1 potentiator)
O=C1CN(CCN2CC(=O)NC(=O)C2)CC(=O)N1	none (no result: TRPV1 agonist, KCNH2 WT inh, KCNH2 3.1 block, TRPV1 potentiator, TRPML1 blocker)
Cc1ccc(Cl)cc1N1CCN(CC(O)COCc2ccco2)CC1 (configuration not stated)	none (no result: KCNH2 3.1 block)
O=C(CSc1nc2ccccc2c(=O)n1Cc1ccc(Cl)cc1)NCc1cccs1	KCNH2 3.1 block -82
O=C(Nc1ccc(Cl)cc1Cl)[C@@H]1CC=C[C@@H]2CCN(C3CC3)C(=O)[C@@H]21	none (no result: TRPV1 agonist, KCNH2 WT inh, KCNH2 3.1 block, TRPV1 potentiator, TRPML1 blocker)
Cc1ccc([C@H]2N[C@]3(CCCN(Cc4cccn4C)C3=O)[C@H]3C(=O)N(Cc4ccccc4)C(=O)[C@@H]23)cc1	KCNH2 WT inh -71 (no result: TRPV1 agonist, TRPV1 potentiator, TRPML1 agonist, TRPML1 blocker)
OC(COCc1ccco1)CN1CCN(C(c2ccccc2)c2ccccc2)CC1 (configuration not stated)	KCNH2 WT inh -76, KCNH2 3.1 block -104
CN(C)c1ccc(/C=C/C(=O)c2cccc(Br)c2)cc1	TRPV1 agonist 87, KCNH2 WT inh -149, KCNH2 3.1 block -115
COc1ccc(NC(=O)CN(C)S(=O)(=O)c2ccc(C)cc2)c([N+](=O)[O-])c1	KCNH2 WT inh -122
CCCSc1nc2c(cnn2-c2ccc(C)c(C)c2)c(=O)[nH]1	KCNH2 3.1 block -123
COc1ccc(C(=O)NCCc2sc(-c3cccc(F)c3)nc2C)cc1	none (no result: TRPV1 agonist, KCNH2 WT inh, KCNH2 3.1 block, TRPV1 potentiator)
